Measured values published in PubChem BioAssay (Tox21).
Records with an inconclusive call do not appear. A call without a number means that no potency is given here. Unmarked numbers belong to inactive results. Active and inactive are the calls of the source. Unless noted, the call rests on the fitted dose curve; in most records, active means well fitted cell-killing curve with a large enough effect in the repeat runs; inconclusive means weak or mixed curves; inactive means no such curve, though single readings can be large or run the other way.

system: not listed separately; test: qHTS assay to identify small molecule agonists of the peroxisome proliferator-activated receptor delta (PPARd) signaling pathway - cell viability counter screen (AID 743211); settings: PPARd-bla HEK293H viability, CellTiter-Glo luminescence, 17 h; series mostly up to 62.6 µM; further: nearly all actives have a fitted effect of over 55% in size; further: potency means the concentration at half of the fitted maximal effect
Summary of the method: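 PPARd-bla HEK293H cells (UAS-beta-lactamase reporter) were treated with compounds for 17 h at 37 C. Viability was then read in the same wells by CellTiter-Glo luminescence after 30 min at room temperature.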

Row | Compound | Potency | activity change, negative = cytotoxicity
1 | CC(=O)[C@H]1CC[C@H]2[C@@H]3CCC4=CC(=O)CC[C@]4(C)[C@H]3CC[C@]12C | 48.7 µM (active) | 
2 | COC(=O)c1ccccc1OC | inactive | 
3 | c1cnccn1 | inactive | 
4 | COc1cc2nc(N3CCN(C(=O)c4ccco4)CC3)nc(N)c2cc1OC | inactive | 
5 | O=[N+]([O-])c1ccc(F)c(Cl)c1 | inactive | 
6 | CCCC[P+](C)(CCCC)CCCC | inactive | 
7 | Cc1nc2n(c(=O)c1CCN1CCC(c3noc4cc(F)ccc34)CC1)CCCC2 | inactive | 
8 | O[C@@H]([C@H](O)[C@H](O)CBr)[C@H](O)CBr | inactive | 
9 | [Cu+] | inactive | 
10 | O=C(O)c1ccc2cc(C(=O)O)ccc2c1 | inactive | 
11 | CCCCCCOC(=O)C(C)CC (stereo unspecified) | inactive | 
12 | O=c1[nH]c2ccccc2n1CCCN1CCN(C(c2ccccc2)c2ccccc2)CC1 | 29.8 µM (active) | 
13 | C=Cc1cccc(C)c1 | inactive | 
14 | O=C(/C=C/c1ccc(O)c(O)c1)O[C@@H](C(=O)O)[C@@H](OC(=O)/C=C/c1ccc(O)c(O)c1)C(=O)O | inactive | 
15 | CCc1cccc(CC)c1NC(=O)CN(CC(=O)O)CC(=O)O | inactive | 
16 | CCCc1ccc(OCC(=O)N2CCN(C(=O)COc3ccc(CCC)cc3OC)CC2)c(OC)c1 | inactive | 

Row | Compound | Potency | activity change, negative = cytotoxicity
17 | CCCCCCCC | inactive | 
18 | CC(C)CCOC(=O)/C=C/c1ccccc1 | inactive | 
19 | COc1ccc(-c2coc3cc(O)ccc3c2=O)cc1 | inactive | 
20 | Oc1cc(Cl)cc(Cl)c1Cl | inactive | 
21 | Cc1ccc(-c2ccccc2)cc1 | inactive | 
22 | C/C=C/C=C/COC(=O)C(C)C | inactive | 
23 | CCCCCCCCCCOC(=O)c1ccccc1C(=O)OCCCCCCCC | inactive | 
24 | C=CC(C)(CCC=C(C)C)OC=O (stereo unspecified) | inactive | 
25 | CC(CO)Oc1ccccc1 (stereo unspecified) | inactive | 
26 | CC(C)=CCC1=C(O)c2ccccc2C(=O)C1=O | inactive | 
27 | O=C(O)c1cc(=O)c2ccccc2o1 | inactive | 
28 | CC(=O)c1ccc(C(C)=O)cc1 | inactive | 
29 | CC[N+](CC)(CC)CCOC(=O)C(C1CCCC1)C1CCCC1 | inactive | 
30 | CC(C)(C)CC(C)(C)c1ccc(Nc2ccc(C(C)(C)CC(C)(C)C)cc2)cc1 |  | -7.52% [at 5.95 µM]
31 | NC(=O)c1cccc([N+](=O)[O-])c1 | inactive | 

biological target: Peroxisome proliferator-activated receptor delta (Homo sapiens) (UniProt Q03181); test: qHTS assay to identify small molecule agonists of the peroxisome proliferator-activated receptor delta (PPARd) signaling pathway (AID 743212; calls by dose curve); settings: HEK293H PPARd-UAS-bla, beta-lactamase FRET ratio, 17 h; series mostly up to 62.6 µM
Sequence (Q03181 whole entry, looked up): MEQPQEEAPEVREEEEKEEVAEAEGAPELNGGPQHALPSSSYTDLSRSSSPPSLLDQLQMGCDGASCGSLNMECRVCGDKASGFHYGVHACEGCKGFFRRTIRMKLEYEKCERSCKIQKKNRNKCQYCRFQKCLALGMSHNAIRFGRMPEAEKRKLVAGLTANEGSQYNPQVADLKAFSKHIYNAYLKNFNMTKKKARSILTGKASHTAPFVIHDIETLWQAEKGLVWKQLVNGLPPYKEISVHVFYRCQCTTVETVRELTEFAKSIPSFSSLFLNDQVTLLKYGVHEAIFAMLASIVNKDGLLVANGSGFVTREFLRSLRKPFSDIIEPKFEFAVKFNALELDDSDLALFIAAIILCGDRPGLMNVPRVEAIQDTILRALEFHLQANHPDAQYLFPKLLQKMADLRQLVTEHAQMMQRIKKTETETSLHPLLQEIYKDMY
Summary of the method: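 HEK293H UAS-bla reporter cells, human PPARd system; compounds delivered in DMSO after 5 h plating, then at 37 C. Beta-lactamase FRET read, 2 h RT substrate step.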

Row | Compound | Potency
32 | COC(=O)c1ccccc1OC | inactive
33 | c1cnccn1 | inactive
34 | COc1cc2nc(N3CCN(C(=O)c4ccco4)CC3)nc(N)c2cc1OC | inactive
35 | Cc1nc2n(c(=O)c1CCN1CCC(c3noc4cc(F)ccc34)CC1)CCCC2 | inactive
36 | [Cu+] | inactive
37 | CCCCCCOC(=O)C(C)CC (stereo unspecified) | inactive
38 | C=Cc1cccc(C)c1 | inactive
39 | c1ccc(C(O[C@@H]2CCCN(CCc3ccc4c(c3)OCO4)C2)c2ccccc2)cc1 | inactive
40 | CCc1cccc(CC)c1NC(=O)CN(CC(=O)O)CC(=O)O | inactive
41 | CCCCCCCC | inactive
42 | CC(C)CCOC(=O)/C=C/c1ccccc1 | inactive
43 | Oc1cc(Cl)cc(Cl)c1Cl | inactive
44 | Cc1ccc(-c2ccccc2)cc1 | inactive
45 | C/C=C/C=C/COC(=O)C(C)C | inactive
46 | CCCCCCCCCCOC(=O)c1ccccc1C(=O)OCCCCCCCC | inactive
47 | OC12N=C(c3ccccc3)SC1Cc1cc(Cl)ccc12 (stereo unspecified) | inactive
48 | O=C(O)c1cc(=O)c2ccccc2o1 | inactive
49 | CC(=O)c1ccc(C(C)=O)cc1 | inactive
50 | CC[N+](CC)(CC)CCOC(=O)C(C1CCCC1)C1CCCC1 | inactive
51 | NC(=O)c1cccc([N+](=O)[O-])c1 | inactive
